Compound activity deposited in PubChem BioAssay by National Center for Advancing Translational Sciences (NCATS).
AmpC inh detg: qHTS Inhibitors of AmpC Beta-Lactamase (assay with detergent) | AID 485294, 2010 | 370,000 compounds, 0.041% hits | P00811 | Potency, µM (titrated, usually from 114 µM), for the others: top-dose activity change, negative = inhibition, usual class: inhibitors | AmpC hydrolysis of nitrocefin, absorbance 480 nm, 0.01% Triton;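 also: potency is read from the fitted curve at half-maximal effect; 0% = no-compound wells and -100% = no-enzyme wells; nearly all actives have a fitted effect of over 25% in size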
Target sequence (P00811 whole entry, looked up): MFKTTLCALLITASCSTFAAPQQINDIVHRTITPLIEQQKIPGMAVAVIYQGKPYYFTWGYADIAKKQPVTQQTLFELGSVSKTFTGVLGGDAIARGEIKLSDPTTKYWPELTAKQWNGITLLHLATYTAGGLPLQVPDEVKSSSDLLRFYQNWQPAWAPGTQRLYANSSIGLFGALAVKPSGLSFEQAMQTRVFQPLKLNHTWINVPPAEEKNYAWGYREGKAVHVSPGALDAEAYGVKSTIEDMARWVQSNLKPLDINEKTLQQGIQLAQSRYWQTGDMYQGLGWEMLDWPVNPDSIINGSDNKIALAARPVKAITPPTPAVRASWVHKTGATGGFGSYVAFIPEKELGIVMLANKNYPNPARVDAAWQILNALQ
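AmpC (5.3 nM in the dispensed reagent) in 20 mM phosphate pH 7.0 with 0.01% (detergent screen) or 0.0001% Triton X-100 was preincubated with compounds for 15 min at room temperature. Nitrocefin was then added from an 800 uM solution, and hydrolysis was followed at 480 nm.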
AMA1-RON2 inh: qHTS for Inhibitors of AMA1-RON; Towards Development of Antimalarial Drug Lead: Primary Screen. Plasmodium falciparum AMA1 (3D7) - RON2 peptide interaction. AlphaScreen AMA1-biotinylated RON2 peptide binding. Potency, µM (doses to about 58.2 µM), for inactives: at the highest dose activity change, negative = inhibition, hits mostly inhibitors. 360,000 compounds, 0.2% hits;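 also: potency is read from the fitted curve at half-maximal effect; 0% = vehicle wells and -100% = peptide control; nearly all actives have a fitted effect of over 45% in size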
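AMA1 (3D7) with his tag at 25 nM final met compounds first, then biotinylated RON2 peptide at 25 nM; detection used donor plus acceptor beads, 10 µg/mL apiece, read by AlphaScreen after 30 min at room temperature.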
SARS PLP yeast: qHTS of Yeast-based Assay for SARS-CoV PLP | S. cerevisiae expressing SARS-CoV PLpro, growth rescue | Potency, µM (highest dose often 32.9 µM), for inactives: at the top dose activity, positive = growth rescue, actives largely listed as activators | 330,000 compounds, 0.19% hits; calls by dose curve; also: potency is read from the fitted curve at half-maximal effect; 0% is about no effect; nearly all actives have a fitted effect of over 55% in size
Cycloheximide cs: Cycloheximide Counterscreen for Small Molecule Inhibitors of Shiga Toxin; cell reporter, cycloheximide protein synthesis inhibition counterscreen; max response, %; 300,000 compounds, 12% hits; in the data active = max response mostly above about 13%, no sharp cut-off; inactive = mostly below about 14%; also: read at 38.3 µM for the half of the compounds with a filed dose; 0% is about no effect
AmpC inh no detg: qHTS Inhibitors of AmpC Beta-Lactamase (assay without detergent); AmpC nitrocefin hydrolysis, absorbance 480 nm, 0.0001% Triton; Potency, µM (top dose mostly 57.1 µM), without a hit: top-dose activity change, negative = inhibition, hits mostly inhibitors; 330,000 compounds, 0.52% hits;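 also: potency is read from the fitted curve at half-maximal effect; plate controls were no compound for no effect and no enzyme for full effect; nearly all actives have a fitted effect of over 20% in size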
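20 mM phosphate pH 7.0 + 0.01% (detergent screen) or 0.0001% Triton X-100; 5.3 nM AmpC reagent; cpd preinc 15 min RT; nitrocefin (800 uM stock) to start; A480 q20 s × 4 min; Activity was normalised to no-enzyme and no-compound control wells.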
Shiga inhibitor: A qHTS for Small Molecule Inhibitors of Shiga Toxin; inhibition, % at 38.7 µM; 290,000 compounds, 9.2% hits; Vero cells, Shiga toxin protein synthesis inhibition reporter; in the data active = inhibition mostly above about 28%, no sharp cut-off; inactive = mostly below about 43%; also: 0% is about no effect
* marks the source's active call; other numbers are inactive results; ? = inconclusive; · = no result shown; + = active, no number; [ ] = dose if it differs, or a comment. This excerpt belongs to a sample that is enriched for hits. Unless noted, calls follow the shape of the dose curve; as a rule, active = well fitted curve in the direction sought with a large enough effect; inconclusive = small, poorly fitted or top-dose-only effect, or another doubt; inactive = no such curve, though single readings can be large; an effect the other way counts as inactive or inconclusive.

SMILES | AmpC inh detg | AMA1-RON2 inh | SARS PLP yeast | Cycloheximide cs | AmpC inh no detg | Shiga inhibitor
N/C(=N\OC(=O)c1ccco1)c1ccccn1 | 3.0% | 69.7% | -2.1% | 44.0* | -9.4% | 94.6*
O=P(Cc1nnco1)(c1ccccc1)c1ccccc1 | -21.6% | -6.2% | -4.8% | -2.5 | 1.1% | -13.3
CC12CCC(C/C1=N/NC(=O)Nc1ccccc1)C2(C)C (stereo not drawn) | -0.3% | 6.9% | 5.6% | 9.5 | 0.7% | 19.7
O=C(Nc1sc2c(c1C(=O)O)CCC2)c1ccccc1 | -10.7% | -6.9% | 3.5% | 41.2* | -21.7% | 142.8*
COc1cccc(NC(=O)C2COc3ccccc3O2)c1 (stereo not drawn) | ? | 11.6% | 4.4% | 59.7* | -0.6% | ·
O=C(CSc1nnnn1-c1ccccc1)Nc1nsc(-c2ccccc2)n1 | 1.3% | -3.3% | -0.2% | -2.5 | -19.3% | -8.6
COc1ccccc1-c1ccc(/C=C2\C=CC(=O)O2)o1 | 2.3% | 37.7% | -2.7% | 44.9* | -30.3% | 92.5*
Cc1nc(NC(=O)CSc2nc3ccccc3s2)sc1C(=O)N(C)C | ? | 10.4% | 1.1% | 14.0 | 29.5% | -4.4
Cn1nc(-c2ccccc2)cc1NC(=O)Nc1ccccc1F | -11.1% | -3.3% | 0.5% | 36.3* | -18.0% | 57.4
COc1ccc(OCC(=O)Nc2ccc3c(c2)nc(CCNC(=O)c2ccco2)n3C)cc1 | -1.1% | · | · | · | · | ·
COc1cccc(NC(=O)C(=O)N/N=C(\C)CC(=O)Nc2ccc(NC(C)=O)cc2)c1 | 5.1% | 81.6% | -6.5% | 32.1* | -23.7% | 84.5*
O=C(N/N=C/c1ccccc1)c1ccc(NC(=O)c2ccc(F)cc2)cc1 | 0.0% | 3.1% | -4.4% | 48.5* | -35.5% | 57.7*
COc1ccccc1CNc1nc(NCc2ccccc2F)c2sccc2n1 | · | -27.1% | · | · | · | ·
CCC(=O)Nc1cccc(NC(=S)NC(=O)c2cccs2)c1 | -5.4% | 78.2% | -3.7% | 40.5* | -37.4% | 110.0*
C/C(=N/NC(=O)c1ccc2c(c1)OCO2)c1ccc(NC(=O)C(F)(F)F)cc1 | -3.0% | 36.3% | -3.6% | 41.2* | -13.6% | 35.6*
Cc1c(CC(Cl)(Cl)Cl)c2c(n1O)CC(C)(C)CC2=O | -2.7% | 22.5% | -44.2% | -2.6 | -41.2% | -10.3
CC(Oc1ccc(Br)cc1)C(=O)Nc1ccc(S(=O)(=O)N(C)C2CCN(C)CC2)cc1 (stereo not drawn) | -17.9% | 2.3% | 3.0% | · | 134.4% | ·
Clc1ccc(SCCCCN2CCNCC2)cc1 | 8.4% | ? | -22.0% | 39.4* | -22.6% | 65.0
S=C(NC1CCCCC1)N1CCc2[nH]c3ccccc3c2C1 | 2.8% | -9.5% | 0.3% | 7.5 | -31.5% | 44.0*
CC(=O)Nc1cccc2cccnc12 | · | · | · | -6.4 | · | 15.1
O=S(=O)(/N=C(/Nc1cccc2ccccc12)c1ccccc1)c1ccccc1 | -2.9% | -3.1% | -1.7% | -2.7 | -39.8% | 12.3
O=C(NCCCCc1ccccc1)Nc1cccc(F)c1 | ? | 10.3% | -14.3% | 46.7* | -27.8% | 47.7*
CCC(=O)Nc1ccccc1C(=O)OC(c1ccccc1)c1ccccc1 | -4.5% | -12.8% | 4.6% | 1.1 | -6.3% | 3.2
COc1ccc(/C=C2/SC(=S)N(CCC(=O)O)C2=O)cc1 | -1.4% | -4.3% | -8.9% | -4.6 | -0.5% | 12.2
CCc1cccc(C)c1NS(=O)(=O)c1cccs1 | -8.6% | -10.0% | 0.6% | -5.6 | -21.5% | 2.6
SMILES | AmpC inh detg | AMA1-RON2 inh | SARS PLP yeast | Cycloheximide cs | AmpC inh no detg | Shiga inhibitor
Cc1ccc(-c2c(C(=O)N/N=C/c3ccncc3)nnn2-c2nonc2N)cc1 | 2.6% | 0.0% | 0.0% | 6.8 | 6.1% | 1.1
Cc1cccc2sc(NC(=O)c3cccn(Cc4ccccc4)c3=O)nc12 | -6.0% | · | · | · | · | ·
CC(C)CCn1cnc2c(oc3nc4c(cc32)CCCC4)c1=O | -2.3% | 5.6% | -0.9% | 24.2* | 6.7% | 14.0
CC(C)c1ccc(/C=N/NC(=O)c2cccc(Cl)c2)cc1 | -0.5% | -6.8% | -18.6% | 48.9* | -36.7% | +
COc1ccc(NC(=O)N2CCc3ccccc3C2)c(OC)c1 | 3.0% | -12.8% | -7.6% | 16.5* | -4.7% | 36.3*
CN(C)S(=O)(=O)c1ccc(N2CCCC2)c(C(=O)N2CCN(c3ccc([N+](=O)[O-])cc3)CC2)c1 | 0.1% | -4.7% | -1.3% | -1.9 | 110.6% | 12.2
O=C(Nc1ccc(N2CCOCC2)c(Cl)c1)c1ccc(Cl)cc1 | 12.6% | 1.0% | 1.1% | 32.0* | -39.3% | 52.5*
O=C(Nc1ccc(Cl)cc1C(F)(F)F)C(Sc1nnc(-c2cccs2)o1)c1ccccc1 (stereo not drawn) | -3.4% | 65.8% | -6.8% | 29.1* | -20.1% | 88.7*
COc1cc2c(cc1NCc1ccccn1)oc1ccccc12 | -12.2% | 36.2% | -17.0% | 11.4 | -58.4% | 33.0*
Cc1sc(NC(=O)c2ccco2)c(C(c2cccnc2)N2CCN(CCO)CC2)c1C (stereo not drawn) | -4.4% | 3.5% | 1.8% | -1.0 | 97.9% | -3.5
CC(=O)NNc1ncnc2c1cnn2-c1ccc(C)c(Cl)c1 | -1.1% | 66.4% | -1.8% | 38.5* | -3.8% | 68.2*
C/C(=N\NC(=O)c1sccc1C)c1cccnc1 | ? | 9.9% | -0.8% | 41.3* | -13.4% | 89.1*
CC(C)c1ccc(NC(=O)COc2ccccn2)cc1 | ? | 0.0% | 0.1% | 45.1* | 0.5% | 84.0*
COc1ccc(-c2nc3ccccc3o2)cc1OC | -2.8% | 14.7% | -13.5% | 36.2* | 0.0% | 36.0*
Cc1ccc(S(=O)(=O)N2CCCCC2)cc1NC(=O)CN1C(=O)c2ccccc2S1(=O)=O | · | 15.9% | -5.3% | · | -54.5% | ·
Cc1cc(C(=O)CN2C(=O)NC(CC(C)C)C2=O)c(C)n1-c1ccccc1F (stereo not drawn) | 3.0% | -4.5% | 1.2% | 47.2* | 54.2% | 158.7*
COC(=O)c1ccc(CSc2nc(-c3ccccc3)cs2)o1 | -14.3% | 48.2% | -1.1% | 21.9* | -30.4% | 44.8
CCOc1ccc2oc(C(=O)OCC(=O)NCC3CCCO3)c(C)c2c1 (stereo not drawn) | -3.9% | 4.7% | -0.8% | · | 22.3% | ·
COc1cc(N(C)C)ccc1C=c1c2ccccc2n2c1cc(-c1ccccc1)[n+]2C | · | 12.6µM* | · | · | · | ·
